# Assay results published in PubChem BioAssay.
# Records with an inconclusive call do not appear. Activity calls are given as the source filed them. Cut-off read from the data, not from the text of the source, unless noted: active = inhibition above about 80%; inactive = the rest.
# What was measured:
# [1] = circadian clock period modulators, cell-based, LOPAC library, luminescence reporter (AID 2774; call rule not given here;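 note: values are relative to mean of DMSO wells on each plate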); conditions: circadian reporter cells, at 7 µM, actives lie on both sides
# [2] = growth inhibition of DIPG glioma cells, dose response, cell-based, SU-DIPG-XIII, MIPE5.0, CellTiter-Glo, qHTS (AID 1347064; cut-off not given, nearly all actives have AC50 up to about 23 µM); conditions: SU-DIPG-XIII viability, CellTiter-Glo ATP luminescence
# [3] = JHH-DIPG-1 glioma cell viability, MIPE5.0 library, CellTiter-Glo luminescence, qHTS (AID 1347067; cut-off not given, nearly all actives have AC50 up to about 26 µM;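 note: cells exposed to compound for 48 hours before readout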); conditions: JHH-DIPG-1 glioma viability, CellTiter-Glo ATP luminescence
# [4] = LFS_MB_P medulloblastoma growth inhibition, cell-based, chromothripsis tumors, cisplatin or BGB combos (AID 1671449); conditions: LFS_MB_P medulloblastoma cells;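 note: cells exposed for 96 hours; 0% = vehicle DMSO and 100% = killing by high DMSO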
# [5] = HDN33 neuroblastoma growth inhibition, cell-based, chromothripsis tumors, cisplatin or BGB combos (AID 1671450); conditions: HDN33 neuroblastoma cells, stronger effect = higher value;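 note: cells exposed to compound for four days; 0% = vehicle DMSO and 100% = cell killing by high DMSO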
# [6] = ICB984 medulloblastoma cell growth inhibition, synergistic combos for chromothripsis tumors, cisplatin or BGB combos (AID 1671451; call rule not given here;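 note: cells exposed for 96 hours before readout; 0% = vehicle DMSO and 100% = killing by high DMSO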); conditions: ICB984 medulloblastoma cells, drug combinations, stronger effect = higher value
# [7] = LFS_MB_1R medulloblastoma cell growth inhibition, synergistic combos for chromothripsis tumors, cisplatin or BGB combos (AID 1671452); conditions: LFS_MB_1R medulloblastoma cells, stronger effect = higher value;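 note: cells exposed for 96 hours before readout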
# [8] = HTB85 osteosarcoma cell growth inhibition, synergistic combos for chromothripsis tumors, BGB or cisplatin IC20 combos (AID 1671453); conditions: HTB85 osteosarcoma cells, drug combinations, stronger effect = higher value;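 note: cells exposed for 96 hours before readout; 0% = vehicle DMSO and 100% = high DMSO killing control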
# [9] = CRL2098 osteosarcoma cell growth inhibition, synergistic combos for chromothripsis tumors, BGB or cisplatin IC20 combos (AID 1671454); conditions: CRL2098 osteosarcoma cells, drug combinations, stronger effect = higher value;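 note: cells exposed for 96 h before readout; 0% = vehicle DMSO and 100% = killing by high DMSO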
# [10] = HD-MB03 medulloblastoma cell growth inhibition, synergistic combos for chromothripsis tumors, BGB or cisplatin IC20 combos (AID 1671455; in the data active = inhibition above about 83%;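 note: 0% = vehicle DMSO and 100% = high DMSO as cytotoxic control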); conditions: HD-MB03 medulloblastoma cells, stronger effect = higher value
# [11] = UWB1.289 ovarian carcinoma cell growth inhibition, synergistic combos for chromothripsis tumors, BGB or cisplatin combos (AID 1671456); conditions: UWB1.289 ovarian carcinoma cells, stronger effect = higher value;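 note: cells exposed to compound for four days; 0% = vehicle DMSO and 100% = killing by high DMSO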
# [12] = MDA-MB-436 breast carcinoma cell growth inhibition, synergistic combos for chromothripsis tumors, BGB or cisplatin combos (AID 1671458; call rule not given here;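 note: cells exposed for 96 hours; 0% = vehicle DMSO and 100% = killing by high DMSO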); conditions: MDA-MB-436 breast carcinoma growth inhibition, drug combinations, stronger effect = higher value
# [13] = growth inhibition of BT084 medulloblastoma cells, cell-based, ICGC_MB145, cisplatin and BGB IC40 combos (AID 1671461); conditions: drug combinations, stronger effect = higher value;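 note: cells exposed to drugs for 96 hours; 0% = vehicle DMSO and 100% = high DMSO full killing control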
# [14] = growth inhibition of RCMB18 medulloblastoma cells, cell-based, cisplatin and BGB IC40 combos (AID 1671462); conditions: stronger effect = higher value;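 note: cells exposed to compound for four days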
# [15] = growth inhibition of CRL1545 osteosarcoma cells, cell-based, cisplatin and BGB IC20 combos (AID 1671464); conditions: stronger effect = higher value;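 note: cells exposed to compound for 96 hours before readout; 0% = vehicle DMSO and 100% = high DMSO killing control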
# [16] = measured here: combination with BGB IC40, at 0.05 µM
# [17] = measured here: with BGB IC20 combination, at 0.5 µM
# [18] = measured here: with cisplatin IC20 combination, at 0.5 µM
# [19] = measured here: combination with cisplatin, at 0.5 µM
smiles,measurement,setting,value
CCOC(=O)Nc1ccc(NCc2ccc(F)cc2)nc1N,period change,[1],-0.33 h (inactive)
same,outcome,[2],inactive
same,outcome,[3],inactive
same,inhibition,"[4]; at 0.5 µM, stronger effect = higher value",-13% (inactive)
same,inhibition,"[4]; measured here: combination with BGB IC20, at 0.005 µM",-4.33%
same,inhibition,"[4]; measured here: combination with BGB IC40, at 0.005 µM",50.9%
same,inhibition,[4]; [16],-18.8%
same,inhibition,"[4]; measured here: combination with cisplatin, at 0.5 µM, stronger effect = higher value",4.96%
same,inhibition,"[4]; measured here: combination with cisplatin, at 5 µM, stronger effect = higher value",-32.9%
same,inhibition,"[5]; BGB combo, at 5 µM",-49%
same,inhibition,[5]; at 0.5 µM,0.72% (inactive)
same,inhibition,"[5]; cisplatin combo, at 5 µM",-18.8%
same,inhibition,[5]; [17],-18.2%
same,inhibition,[5]; [18],17%
same,inhibition,"[5]; single agent, at 5 µM",-28.3%
same,inhibition,"[6]; BGB IC20 combo, at 0.005 µM",-2.86%
same,inhibition,"[6]; BGB IC40 combo, at 0.005 µM",-6.26%
same,inhibition,"[6]; BGB IC40 combo, at 0.05 µM",-38.3%
same,inhibition,[6]; at 0.5 µM,-14.8% (inactive)
same,inhibition,"[6]; cisplatin combo, at 0.05 µM",-45.5%
same,inhibition,"[6]; cisplatin combo, at 0.5 µM",-9.07%
same,inhibition,"[6]; cisplatin combo, at 5 µM",-15.3%
same,inhibition,"[6]; measured here: 5 uM single agent, at 5 µM",-2.67%
same,inhibition,[7]; at 0.5 µM,-9.81% (inactive)
same,inhibition,[7]; [16],-17%
same,inhibition,[7]; [19],-23.8%
same,inhibition,"[7]; measured here: combination with cisplatin, at 5 µM",-29.7%
same,inhibition,[8]; at 0.5 µM,21.2% (inactive)
same,inhibition,"[8]; measured here: with BGB IC20, at 0.5 µM",57.6%
same,inhibition,"[8]; measured here: with BGB IC20, at 5 µM",10.9%
same,inhibition,"[8]; measured here: with cisplatin IC20, at 0.5 µM",-16.9%
same,inhibition,"[8]; measured here: with cisplatin IC20, at 5 µM",0.401%
same,inhibition,"[8]; single agent, at 5 µM",1.76%
same,inhibition,[9]; at 0.5 µM,-23.9% (inactive)
same,inhibition,"[9]; measured here: combination with BGB at IC20, at 0.5 µM",-12.9%
same,inhibition,"[9]; measured here: combination with cisplatin at IC20, at 0.5 µM",-33.8%
same,inhibition,[10]; at 0.5 µM,-9% (inactive)
same,inhibition,"[10]; measured here: combo with BGB at IC20, at 0.5 µM",-9.72%
same,inhibition,"[10]; measured here: combo with cisplatin at IC20, at 0.5 µM",-9.37%
same,inhibition,[11]; at 0.5 µM,4.04% (inactive)
same,inhibition,"[11]; measured here: inhibition with BGB combination, at 0.05 µM",-16.5%
same,inhibition,"[11]; measured here: inhibition with cisplatin combination, at 0.05 µM",-2.73%
same,inhibition,[12]; at 0.5 µM,-12.4% (inactive)
same,inhibition,"[12]; measured here: BGB combination, at 0.5 µM",-4.35%
same,inhibition,"[12]; measured here: BGB combination, at 5 µM",-17.6%
same,inhibition,"[12]; measured here: cisplatin combination, at 0.5 µM",-28%
same,inhibition,"[12]; measured here: cisplatin combination, at 5 µM",-26.4%
same,inhibition,[13]; at 0.5 µM,3.08% (inactive)
same,inhibition,"[13]; cisplatin combination, at 0.5 µM",2.67%
same,inhibition,"[13]; cisplatin combination, at 5 µM",-33.2%
same,inhibition,"[13]; measured here: BGB IC40 combination 0.05 uM, at 0.05 µM",71.5%
same,inhibition,"[13]; single agent, at 5 µM",2.9%
same,inhibition,[14]; at 0.5 µM,-10.8% (inactive)
same,inhibition,"[14]; cisplatin combo, at 5 µM",-27%
same,inhibition,"[14]; measured here: BGB IC40 combination, at 0.05 µM",4.05%
same,inhibition,[14]; [19],-15.1%
same,inhibition,"[14]; single agent, at 5 µM",-7.25%
same,inhibition,[15]; at 0.5 µM,5.77% (inactive)
same,inhibition,[15]; [17],-17.8%
same,inhibition,[15]; [18],16.2%
same,inhibition,"[15]; single agent, at 0.05 µM",-4.81%
same,inhibition,"[15]; single agent, at 5 µM",-34.9%
